The source made the active and inactive calls.
Experiments:
[1] = small molecules captured by biotinylated probe aFSTL3 – biochemical, small-molecule microarray, fluorescence 635/667, stem cell growth factor project, primary screen (AID 1064); conditions: higher = more signal;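 also: measures binding of the biotinylated anti-FSTL3 antibody to printed compounds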
[2] = binders from COS7 lysate, DM2A8 probe, primary screen, torsin A project, cell lysate, small-molecule microarray, fluorescence 635/667 (AID 1065); conditions: higher = more signal, COS7 lysate expressing mutant human TOR1A
[3] = small molecules captured by biotinylated probe aFGF2 – biochemical, small-molecule microarray, fluorescence 635/667, stem cell growth factor project, primary screen (AID 1067); conditions: higher = more signal;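 also: measures binding of biotinylated aFGF2 protein to printed compounds on slides; z-score merges feature fluorescence and signal-to-noise across triplicate slides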
[4] = small molecules captured by biotinylated probe aFGF10 – biochemical, small-molecule microarray, fluorescence 635/667, stem cell growth factor project, primary screen (AID 1071); conditions: higher = more signal;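 also: score merges 667 nm spot intensity and signal to noise from triplicate slides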
[5] = target: Neurogenic locus notch homolog protein 2 (Homo sapiens) (UniProt Q04721); assay: small molecules binding Notch2 protein – biochemical, small-molecule microarray, 635 nm fluorescence, stem cell growth factors, primary screen (AID 1073); conditions: higher = more signal
[6] = target: Pro-neuregulin-1, membrane-bound isoform (Homo sapiens) (UniProt Q02297); assay: small molecules binding neuregulin-1 protein – biochemical, small-molecule microarray, fluorescence 635/667, psychiatric disease protein project, primary screen (AID 1075); conditions: NRG1 binding, 635 nm fluorescence, higher = more signal;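 also: score combines 667 nm spot fluorescence with signal to noise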
Sequence of Pro-neuregulin-1, membrane-bound isoform (Homo sapiens) (Q02297 whole entry, looked up, the tested form may be a part, canonical isoform): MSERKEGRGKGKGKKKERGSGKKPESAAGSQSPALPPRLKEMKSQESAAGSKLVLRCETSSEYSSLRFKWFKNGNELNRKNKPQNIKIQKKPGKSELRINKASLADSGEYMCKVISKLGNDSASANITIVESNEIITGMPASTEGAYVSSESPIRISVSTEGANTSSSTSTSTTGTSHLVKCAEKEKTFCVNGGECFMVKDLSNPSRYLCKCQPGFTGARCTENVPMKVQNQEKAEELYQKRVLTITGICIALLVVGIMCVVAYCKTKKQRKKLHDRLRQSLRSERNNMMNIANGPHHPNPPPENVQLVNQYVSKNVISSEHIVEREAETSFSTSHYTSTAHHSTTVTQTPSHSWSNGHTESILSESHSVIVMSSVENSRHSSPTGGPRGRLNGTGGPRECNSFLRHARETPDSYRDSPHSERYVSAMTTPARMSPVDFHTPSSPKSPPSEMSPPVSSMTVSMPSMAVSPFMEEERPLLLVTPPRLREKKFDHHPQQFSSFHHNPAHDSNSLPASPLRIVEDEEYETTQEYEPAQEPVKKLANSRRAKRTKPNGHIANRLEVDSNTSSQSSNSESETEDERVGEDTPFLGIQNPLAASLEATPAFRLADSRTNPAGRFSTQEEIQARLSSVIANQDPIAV

[7] = tested on: Neuregulin-1 EGF-like domain; assay: small molecules binding NRG1 EGF domain – biochemical, small-molecule microarray, 635 nm fluorescence, primary screen (AID 1081); conditions: higher = more signal;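 also: binding of the protein to compounds printed on small-molecule microarray slides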
[8] = FRG1 expression reporter modulators in myotubes – cell-based, C2C12 myotubes, firefly/Renilla luciferase, luminescence, FRG1 inhibition for FSHD, primary screen (AID 1084); conditions: FRG1 promoter luciferase, higher = more signal, called active from +8 up or from −8 down
[9] = small molecules captured by biotinylated probe aFST – biochemical, small-molecule microarray, fluorescence 635/667, stem cell growth factor project, primary screen (AID 1086); conditions: higher = more signal;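 also: score merges 667 nm fluorescence with signal-to-noise of each printed compound spot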
[10] = binders of probe aHhip on microarray, primary screen, stem cell growth factor project, biochemical, small-molecule microarray, fluorescence 635/667 (AID 1087); conditions: higher = more signal;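 also: score merges spot fluorescence at 667nm with spot signal to noise ratio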
[11] = tested on: PRMT1 (protein arginine N-methyltransferase 1); assay: small molecules binding arginine methyltransferase PRMT1 – biochemical, small-molecule microarray, 635 nm fluorescence, primary screen (AID 1088); conditions: higher = more signal;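 also: binding of Prmt1 protein to compounds spotted on small-molecule microarray slides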
[12] = growth effects on S. cerevisiae YJM789 – YJM789 clinical isolate, OD600, 24 h, basal, primary screen (AID 1089); conditions: higher = more signal, called active from +8 up or from −8 down;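 also: growth of clinical yeast isolate S. cerevisiae YJM 789 seeded 1000 cells per well; test concentration not given here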
[13] = S. pombe growth modifiers, basal conditions – strain 972, OD600, 24 h, no modulator, primary screen (AID 1090);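 also: basal condition with compound alone and no growth modifier present; test concentration not given here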; conditions: S. pombe 972 growth, higher = more signal, called active from +8 up or from −8 down
[14] = budding yeast growth modifiers under rapamycin – strain BY4716, OD600, 96 h, primary screen (AID 1091); also: test concentration not given here; conditions: S. cerevisiae BY4716 + rapamycin, higher = more signal, called active from +8 up or from −8 down
[15] = target: Torsin-1A-interacting protein 2 (Homo sapiens) (UniProt Q8NFQ8); assay: small molecules binding lysate-expressed LULL1 – cell lysate, human LULL1 lysate, 635/667 nm fluorescence, primary screen (AID 1092); conditions: small-molecule microarray, hLULL1 lysate binding, 635 nm fluorescence; higher = more signal;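 also: probe is lysate of COS7 cells overexpressing human LULL1; score merges per-feature 667 nm fluorescence with signal-to-noise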
Sequence of Torsin-1A-interacting protein 2 (Homo sapiens) (Q8NFQ8 whole entry, looked up): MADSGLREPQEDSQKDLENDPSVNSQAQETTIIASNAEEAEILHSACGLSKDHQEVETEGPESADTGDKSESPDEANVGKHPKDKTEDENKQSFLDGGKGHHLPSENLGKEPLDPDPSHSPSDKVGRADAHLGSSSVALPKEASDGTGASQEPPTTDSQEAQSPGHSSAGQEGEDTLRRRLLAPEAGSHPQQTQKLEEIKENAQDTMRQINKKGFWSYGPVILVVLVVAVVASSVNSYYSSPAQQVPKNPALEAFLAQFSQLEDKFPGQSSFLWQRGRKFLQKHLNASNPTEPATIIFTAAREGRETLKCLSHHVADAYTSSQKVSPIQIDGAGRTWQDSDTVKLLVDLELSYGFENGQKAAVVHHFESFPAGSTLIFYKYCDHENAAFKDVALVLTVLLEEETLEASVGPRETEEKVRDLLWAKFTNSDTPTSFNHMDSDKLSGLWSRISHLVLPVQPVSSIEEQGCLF

[16] = optical density change of DRC41 E. coli – strain DRC41, OD650, 24 h, E. coli filamentation project, primary screen (AID 1093);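 also: MC1000 strain lacking acrAB efflux and sulA so SOS filamentation is blocked; test concentration not given here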; conditions: E. coli DRC41 growth, higher = more signal, called active from +8 up or from −8 down
[17] = probe aLefty2 binding to arrayed compounds – biochemical, biotinylated probe, 635/667 nm fluorescence, primary screen (AID 1094); conditions: small-molecule microarray, higher = more signal;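 also: score merges spot fluorescence near 667 nm with spot signal-to-noise ratio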
[18] = tested on: Noggin (protein binding on small-molecule microarray); assay: small molecules binding Noggin protein – biochemical, 635/667 nm fluorescence, primary screen (AID 1095); conditions: 635 nm fluorescence, higher = more signal;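 also: score merges 667 nm feature fluorescence with signal to noise over triplicate slides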
[19] = target: Neurogenic locus notch homolog protein 3 (Homo sapiens) (UniProt Q9UM47); assay: small molecules binding NOTCH3 protein – biochemical, 635/667 nm fluorescence, primary screen (AID 1096); conditions: small-molecule microarray, 635 nm fluorescence, higher = more signal
Sequence of Neurogenic locus notch homolog protein 3 (Homo sapiens) (Q9UM47 whole entry, looked up): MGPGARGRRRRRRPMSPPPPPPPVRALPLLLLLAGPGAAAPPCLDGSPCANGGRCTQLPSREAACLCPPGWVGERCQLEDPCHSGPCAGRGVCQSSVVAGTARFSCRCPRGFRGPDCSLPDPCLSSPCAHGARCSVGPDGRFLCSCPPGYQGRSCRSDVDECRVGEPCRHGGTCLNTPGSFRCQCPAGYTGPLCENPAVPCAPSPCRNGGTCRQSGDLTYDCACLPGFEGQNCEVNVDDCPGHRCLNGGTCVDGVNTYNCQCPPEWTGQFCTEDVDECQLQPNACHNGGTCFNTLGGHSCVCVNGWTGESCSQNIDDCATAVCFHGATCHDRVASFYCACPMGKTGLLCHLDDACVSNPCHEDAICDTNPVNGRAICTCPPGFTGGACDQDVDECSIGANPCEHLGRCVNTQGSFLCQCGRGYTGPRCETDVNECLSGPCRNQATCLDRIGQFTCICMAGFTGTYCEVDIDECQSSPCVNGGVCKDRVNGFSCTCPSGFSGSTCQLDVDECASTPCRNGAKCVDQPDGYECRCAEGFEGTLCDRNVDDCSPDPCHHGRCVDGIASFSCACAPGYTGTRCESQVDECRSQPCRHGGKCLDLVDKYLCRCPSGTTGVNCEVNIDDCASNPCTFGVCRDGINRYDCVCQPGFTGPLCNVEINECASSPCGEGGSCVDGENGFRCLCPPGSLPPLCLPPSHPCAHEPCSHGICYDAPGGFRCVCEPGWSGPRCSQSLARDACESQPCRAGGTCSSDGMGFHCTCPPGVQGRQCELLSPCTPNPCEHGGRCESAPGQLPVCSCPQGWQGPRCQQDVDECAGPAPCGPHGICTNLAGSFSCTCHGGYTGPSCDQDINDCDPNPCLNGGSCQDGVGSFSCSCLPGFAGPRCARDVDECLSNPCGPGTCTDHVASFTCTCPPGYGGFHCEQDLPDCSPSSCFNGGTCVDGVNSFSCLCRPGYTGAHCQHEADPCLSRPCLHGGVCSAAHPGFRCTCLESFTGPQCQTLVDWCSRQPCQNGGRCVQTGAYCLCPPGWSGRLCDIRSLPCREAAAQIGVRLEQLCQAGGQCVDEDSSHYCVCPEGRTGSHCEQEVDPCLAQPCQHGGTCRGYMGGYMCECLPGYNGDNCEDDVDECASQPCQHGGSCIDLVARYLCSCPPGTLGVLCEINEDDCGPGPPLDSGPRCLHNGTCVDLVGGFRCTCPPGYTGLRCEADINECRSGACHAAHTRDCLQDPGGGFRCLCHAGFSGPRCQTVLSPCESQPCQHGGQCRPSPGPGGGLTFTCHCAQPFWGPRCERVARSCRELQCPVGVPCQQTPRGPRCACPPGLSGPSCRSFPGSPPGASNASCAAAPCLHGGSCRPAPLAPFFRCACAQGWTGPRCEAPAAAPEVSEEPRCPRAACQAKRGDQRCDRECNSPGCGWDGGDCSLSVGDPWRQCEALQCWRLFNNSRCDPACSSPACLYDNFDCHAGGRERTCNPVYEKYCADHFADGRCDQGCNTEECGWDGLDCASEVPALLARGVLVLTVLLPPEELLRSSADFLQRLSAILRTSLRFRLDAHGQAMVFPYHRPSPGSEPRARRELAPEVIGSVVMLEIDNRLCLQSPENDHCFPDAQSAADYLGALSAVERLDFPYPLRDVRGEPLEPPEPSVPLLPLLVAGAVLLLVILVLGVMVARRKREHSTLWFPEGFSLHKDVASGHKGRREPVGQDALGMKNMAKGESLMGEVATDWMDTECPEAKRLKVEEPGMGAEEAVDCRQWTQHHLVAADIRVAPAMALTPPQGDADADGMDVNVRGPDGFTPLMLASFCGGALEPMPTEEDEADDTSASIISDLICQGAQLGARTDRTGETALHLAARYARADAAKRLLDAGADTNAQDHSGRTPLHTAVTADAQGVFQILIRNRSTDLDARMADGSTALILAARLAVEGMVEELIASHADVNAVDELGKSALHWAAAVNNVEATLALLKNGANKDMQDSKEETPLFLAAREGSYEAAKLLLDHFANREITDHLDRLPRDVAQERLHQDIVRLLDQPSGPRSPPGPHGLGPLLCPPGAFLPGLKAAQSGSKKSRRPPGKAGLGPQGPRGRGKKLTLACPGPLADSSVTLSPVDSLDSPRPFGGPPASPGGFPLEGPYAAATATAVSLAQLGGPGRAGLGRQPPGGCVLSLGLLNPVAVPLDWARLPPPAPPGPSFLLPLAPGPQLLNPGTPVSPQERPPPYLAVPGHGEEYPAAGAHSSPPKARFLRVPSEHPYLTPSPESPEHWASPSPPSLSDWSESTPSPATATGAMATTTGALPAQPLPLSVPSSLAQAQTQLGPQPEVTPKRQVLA

[20] = probe aEGFR binding to arrayed compounds – biochemical, biotinylated probe, 635/667 nm fluorescence, primary screen (AID 1097); conditions: small-molecule microarray, higher = more signal;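 also: probe is a biotinylated anti-EGFR antibody binding compounds printed on slides; score combines fluorescence near 667 nm and signal to noise of each spot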

Structure (SMILES)	composite z-score [1]	composite z-score [2]	composite z-score [3]	composite z-score [4]	composite z-score [5]	composite z-score [6]	composite z-score [7]	z-score [8]	composite z-score [9]	composite z-score [10]	composite z-score [11]	z-score [12]	z-score [13]	z-score [14]	composite z-score [15]	z-score [16]	composite z-score [17]	composite z-score [18]	composite z-score [19]	composite z-score [20]
COC(=O)[C@@]1(CCC(=O)OC(C)(C)C)N=C(c2ccc(OCCCO)cc2)O[C@H]1c1ccccc1CN=[N+]=[N-]	0.0643	-0.13	-0.12	-0.191	-0.066	0.118	0.148	-2.14 (inactive)	-0.04	0.21	0.373	0.0206 (inactive)	0.646 (inactive)	9.66 (active)	1.85	1.08 (inactive)	-0.0963	0.201	0.235	-0.0418
C[C@H]1NC(=O)C([C@@H](C)OCc2ccccc2)NC(=O)[C@@]23C(=O)N[C@@H](Cc4ccccc4)C2[C@H](C)[C@@]2(C)O[C@H]2C3/C=C/C/C=C\CNC1=O (stereo not given in full)	-0.265	0.0677	-0.183	0.817	-0.363	-0.341	0.989	0.493 (inactive)	-0.407	-0.0324	-0.242	0.823 (inactive)	-0.389 (inactive)	1.06 (inactive)	0.721	0.147 (inactive)	-0.192	0.797	0.0201	-0.168
COCCOC(=O)N1C(=O)[C@@]2(c3cc(C#CCC(C(=O)OC)C(=O)OC)ccc31)[C@H](C(N)=O)[C@H]1C(=O)O[C@H](c3ccccc3)[C@H](c3ccccc3)N1[C@@H]2c1ccc(OCCO)cc1	-0.231	0.787	0.0001	0.906	1.34	1.19	1.23	0.789 (inactive)	0.111	-0.249	1.53	2.23 (inactive)	2.01 (inactive)	6.44 (inactive)	2.77	-0.55 (inactive)	0.0139	0.813	1.08	-0.0245
C=C(/C(=C/C[C@@H](OC(C)=O)c1ccccc1OCCO)c1cc(C(=O)OC)ccc1OC)C(C)C	-0.101	0.179	-0.049	0.643	0.632	0.685	0.5	0.178 (inactive)	-0.145	-0.312	0.551	0.343 (inactive)	-0.377 (inactive)	-0.729 (inactive)	0.231	0.505 (inactive)	-0.119	0.235	-0.163	0.198
COc1ccc([Si](C)(C)[C@H]2[C@H](CCO)O[C@@]3(C(=O)N(Cc4ccccc4)c4ccc(N(C=O)c5ccccc5)cc43)[C@@H]2C)cc1	-0.317	0.242	-0.103	0.199	0.697	0.929	0.818	-0.919 (inactive)	0.643	-0.0994	1.57	-0.347 (inactive)	1.08 (inactive)	20.3 (active)	1.65	0.773 (inactive)	-0.182	0.513	1.09	-0.0121
COCC1=C([C@H](O)CCc2ccccc2)[C@H](CO)n2c(=O)n(-c3ccccc3)c(=O)n2C1	-0.13	-0.235	-0.112	0.204	-0.423	-0.675	-0.416	-3.19 (inactive)	-0.371	-0.156	-0.872	-1.47 (inactive)	-1.41 (inactive)	-0.259 (inactive)	-0.728	2.86 (inactive)	-0.0146	-0.0338	-0.907	-0.253
CC(C)C[C@@H]1NC(=O)C([C@@H](C)OCc2ccccc2)NC(=O)[C@@]23C(=O)N[C@@H](Cc4ccccc4)C2[C@H](C)[C@@]2(C)O[C@H]2C3/C=C/CC/C=C/CNC1=O (stereo not given in full)	-0.38	0.924	-0.0841	0.379	0.319	1.11	0.979	1.49 (inactive)	0.0793	-0.353	1.55	-0.404 (inactive)	-1.07 (inactive)	-1.28 (inactive)	1.82	0.957 (inactive)	-0.129	1.18	0.767	-0.0512
CN(C)C(=O)[C@]1(Cc2ccccc2)N=C(c2ccc(OCCCO)cc2)O[C@@H]1c1ccccc1	-0.129	0.984	0.0376	1.08	1.46	1.78	1.28	-0.306 (inactive)	0.952	0.127	1.52	0.0608 (inactive)	-3.66 (inactive)	-0.344 (inactive)	3.52	-0.465 (inactive)	0.0735	0.372	0.771	-0.0157
C[N+](C)(C)CCCC[C@@H]1NC(=O)[C@H]2C[C@@H](C(=O)NCCCCCNC(=O)CS)[C@@H](c3ccc(O)cc3)N2C1=O	-0.257	-0.0727	-0.118	0.198	0.363	1.55	0.745	-1.04 (inactive)	0.104	0.0623	0.808	-4.72 (inactive)	-0.839 (inactive)	-0.554 (inactive)	1.91	1.42 (inactive)	-0.134	0.212	0.58	-0.0583
Cc1ccccc1C(O)C1C=CC2C(=O)N(c3ccccc3)C(=O)C2N1Nc1ccccc1F (stereo not given)	0.397	0.0771	0.213	0.737	1.16	2.15	0.93	-1.35 (inactive)	1.19	-0.0994	1.16	0.0769 (inactive)	0.592 (inactive)	0.764 (inactive)	3.41	-0.927 (inactive)	0.496	-0.471	1.12	0.0122

From PubChem BioAssay
